Source: the supplement of paper PMC10981050
Several values for one entry are separate records, joined by “and”; a condition that tells them apart may be missing. Equal entries are not always repeated. Structures can show the parent of a compound that is named as a salt.

Legend:
Assay in all cases: cell viability relative to vehicle control; higher = less cytotoxic
Settings in all cases: 10 µM
K562 = system: K562
Procedure, shortened: (§1)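 Mutant clones made by CRISPR editing and their isogenic wild-type counterparts, from four leukaemia lines, were exposed to a single 10 µM dose of each library compound for 48 h. The supernatant was then removed and CellTiter-Glo luminescence was read. Viability was reported as percent of the on-plate vehicle control.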

MARIMO = system: MARIMO
Procedure, shortened: as §1

MOLM14 = system: MOLM14
Procedure, shortened: as §1

OCI-AML2 = system: OCI-AML2
Procedure, shortened: as §1

Structure (SMILES) | cell viability (K562; SRSF2 genotype: SRSF2 P95H/wt) | cell viability (K562; SRSF2 genotype: SRSF2 wt/wt) | cell viability (MARIMO; SRSF2 genotype: SRSF2 P95H/wt) | cell viability (MARIMO; SRSF2 genotype: SRSF2 wt/wt) | cell viability (MOLM14; SRSF2 genotype: SRSF2 P95H/wt) | cell viability (MOLM14; SRSF2 genotype: SRSF2 wt/wt) | cell viability (OCI-AML2; SRSF2 genotype: P95H/wt) | cell viability (OCI-AML2; SRSF2 genotype: wt/wt)
CCn1cc(C(=O)O)c(=O)c2cc(F)c(N3CCN(C)CC3)cc21 [Pefloxacin Mesylate Dihydrate] | 83.5% and 78% | 80.7% | 88% | 94.2% | 87.7% | 92.1% | 90.9% | 94.8%
O=c1cc(-c2ccc(OC3OC(CO)C(O)C(O)C3O)cc2)oc2c(C3OC(CO)C(O)C(O)C3O)c(O)cc(O)c12 (stereo unspecified) [4'-O-Glucosylvitexin] | 97% and 102% | 101% | 97.3% | 91.7% | 99.6% | 99% | 97.4% | 96.8%
CN1CCN(C(=O)c2cc3cc(Cl)ccc3[nH]2)CC1 | 99% and 97.5% | 98.6% | 100% | 98.7% | 92.6% | 99.3% | 109% | 96.6%
Nc1ccc(S(=O)(=O)Nc2ccccn2)cc1 [Sulfapyridine (Dagenan)] | 94.3% and 101% | 97.1% | 97.7% | 107% | 103% | 100% | 106% | 97.6%
Cc1ccc(CN(CC(O)COc2cccc3[nH]ccc23)C(C)(C)C)cc1 (stereo unspecified) | 71% and 71.5% | 66.8% | 67% | 76.8% | 68% | 74% | 83.4% | 86.2%
O=C1C=C2C=C[C@@H](O)[C@H](O)[C@H]2O1 [Griffonilide] | 101% | 96.4% | 98.7% | 104% | 99.3% | 97.2% | 103% | 100%
NCC(=O)Nc1ccc(-n2nc(C(F)(F)F)cc2-c2ccc3c(ccc4ccccc43)c2)cc1 | 0.38% and 0.39% | 0.29% | 0.31% | 0.5% | 0.18% | 0.22% | 0.19% | 0.23%
CC(C)n1nc(-c2ccc3oc(N)nc3c2)c2c(N)ncnc21 | 31.8% and 31.3% | 29.9% | 37.9% | 32.7% | 13.6% | 15.8% | 6.33% | 12%
COc1ccc2cc3[n+](cc2c1OC)CCc1cc2c(cc1-3)OCO2 [Berberine chloride] | 66.5% and 69.6% | 65.3% | 67.2% | 66.7% | 70.4% | 81.3% | 48.9% | 53.8%
Cc1nn(C)c2c1C(c1ccc(C(F)(F)F)cc1)C(C#N)=C(N)O2 (stereo unspecified) | 101% and 106% | 111% | 99.5% | 95% | 103% | 102% | 112% | 121%
C[C@H](CCC(=O)O)[C@H]1CC[C@H]2[C@@H]3[C@H](O)C[C@@H]4C[C@H](O)CC[C@]4(C)[C@H]3CC[C@]12C [Chenodeoxycholic acid] | 97.4% and 101% | 99.7% | 104% | 108% | 100% | 101% | 98.4% | 106%
CCCCCCCCCCCCCc1cccc(O)c1C(=O)O [Ginkgolic Acid (C130)] | 108% and 100% | 108% | 103% | 107% | 104% | 110% | 102% | 103%
Oc1cc(CNC(=S)/C=C/c2cc(O)c(O)c(Br)c2)cc(O)c1O | 20.1% and 32.5% | 23.6% | 16.6% | 23.2% | 14.3% | 5.87% | 28.1% | 26.9%
CCOC(=O)Nc1cc(-c2ccc(C)c(NS(C)(=O)=O)c2)nn2c(C)nnc12 [Bromosporine] | 33.4% and 42% | 49.7% | 9.42% | 13.9% | 3.2% | 1.48% | 1.03% | 4.94%
O=c1[nH]c2ccccc2n1CCN1CCN(c2cccc(C(F)(F)F)c2)CC1 [Flibanserin] | 89.2% and 98.9% | 91.8% | 96.9% | 110% | 101% | 102% | 91% | 108%
CNC(=C[N+](=O)[O-])NCCSCc1ccc(CN(C)C)o1 [Ranitidine Hydrochloride] | 108% and 98.4% | 102% | 99.9% | 106% | 103% | 103% | 91% | 105%
Cc1cc(C)c(CNC(=O)c2cc(-c3ccc(N4CCN(C)CC4)nc3)cc3c2c(C)cn3C(C)C)c(=O)[nH]1 | 83.8% and 78.9% | 86% | 90.1% | 94.2% | 80.4% | 83.3% | 70.6% | 82.2%
O=C(O)CNC(=O)c1nc(Cl)c2ccccc2c1O | 84.7% and 85.9% | 81.2% | 80.5% | 91.2% | 80.2% | 89.1% | 95.8% | 89.8%
O=C(Nc1cc(Cl)cc2c1[nH]c1cnccc12)c1cccnc1 | 89% and 95.7% | 88.8% | 111% | 116% | 85.2% | 101% | 86.8% | 85.9%
N#Cc1cc(-c2n[nH]c(-c3ccncc3)n2)ccn1 [Topiroxostat] | 90.1% and 106% | 94% | 104% | 111% | 104% | 103% | 98.8% | 100%
CC(=O)N1C[C@H](O)C[C@H]1C(=O)O [Oxaceprol] | 101% and 93.4% | 99.3% | 104% | 109% | 96.1% | 102% | 94.3% | 106%
CC(C)(O)C1CCC(C)(C2C(O)CC3(C)C4CC(OC5OC(CO)C(O)C(O)C5O)C5C(C)(C)C(OC6OCC(O)C(O)C6O)CCC56CC46CCC23C)O1 (stereo unspecified) [Astragaloside A] | 104% and 103% | 99.1% | 109% | 111% | 106% | 107% | 97.2% | 103%
